Compound activity: PubChem, National Center for Advancing Translational Sciences (NCATS)
In the library only some 12% were active in any assay of this set; here they are far more common.
G9a inh: blocks human histone lysine methyltransferase G9a; Q96KQ7; G9a H3K9 monomethylation, AlphaScreen, 2 h; Potency, µM (highest dose often 102 µM), inactives show top-dose activity, negative = inhibition, most hits filed as inhibitors; 350,000 tested, 8.8% active; AID 504332; also: % is scaled to controls: 0 for no effect and ±100 for the full control effect; nearly all actives have a fitted effect of over 75% in size
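Enzyme 20 nM + cpd, 15 min RT; add b-H3K9 pep 500 nM / SAM 20 uM; 2 h RT; anti-H3K9me1 Ab 0.5 ug/mL + SA donor / anti-rabbit acceptor beads 20 ug/mL each, 10 min; AlphaScreen read.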
JMJD2A Tudor inh: inhibitors of human JMJD2A Tudor domain. AID 504339. 390,000 tested, 4.4% active. AlphaScreen JMJD2A-Tudor / H3K4me3 peptide binding. Potency, µM (top dose mostly 114 µM), without a hit: at the top dose activity change, negative = inhibition, actives largely listed as inhibitors. O75164; also: % is scaled to controls: 0 for no effect and ±100 for the full control effect; nearly all actives have a fitted effect of over 50% in size
Sfp inh: Sfp phosphopantetheinyl transferase inhibition; Q9F4F7; Biochemical Sfp PPTase activity, qHTS; Potency, µM, without a hit: largest response in the series, negative = inhibition, hits mostly inhibitors; 310,000 tested, 3.5% active; AID 1490;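 also: the enzyme is Sfp with the accession as filed and its product quenches rhodamine fluorescence; 0% = enzyme reaction without inhibitor and -100% = no enzyme wells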
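Reaction rates are the 30-min fluorescence difference (ex 525, em 598 nm) in wells containing 15 nM Sfp, 5 uM rhodamine-CoA and 12.5 uM BHQ-2-YbbR at pH 7.6 with 10 mM MgCl2.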
HP1b chromo inh: blocks HP1-beta chromodomain binding to methylated histone tails | P83916 | AlphaScreen HP1-beta / biotin-H3K9me3 peptide binding | Potency, µM (series often up to 114 µM), for inactives: at the highest dose activity change, negative = inhibition, most hits filed as inhibitors | 390,000 tested, 0.56% active; also: nearly all actives have a fitted effect of over 70% in size
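Compound inhibition of the preformed complex between 50 nM HP1-beta and 50 nM biotinylated H3K9me3 peptide was read by AlphaScreen. Buffer was PBS pH 7.4 with 0.01% Tween-20. Incubations ran 30 min at room temperature, with 10 ug/mL donor/acceptor beads.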
BAZ2B block: blocks human BAZ2B. Q9UIF8. AlphaScreen BAZ2B-H3K14Ac peptide displacement. Potency, µM (doses to about 114 µM), inactives show at the highest dose activity change, negative = inhibition, hits mostly inhibitors. 360,000 tested, 4.4% active. AID 504333; also: % is scaled to controls: 0 for no effect and ±100 for the full control effect; nearly all actives have a fitted effect of over 60% in size
Target sequence (Q9UIF8 whole entry, looked up): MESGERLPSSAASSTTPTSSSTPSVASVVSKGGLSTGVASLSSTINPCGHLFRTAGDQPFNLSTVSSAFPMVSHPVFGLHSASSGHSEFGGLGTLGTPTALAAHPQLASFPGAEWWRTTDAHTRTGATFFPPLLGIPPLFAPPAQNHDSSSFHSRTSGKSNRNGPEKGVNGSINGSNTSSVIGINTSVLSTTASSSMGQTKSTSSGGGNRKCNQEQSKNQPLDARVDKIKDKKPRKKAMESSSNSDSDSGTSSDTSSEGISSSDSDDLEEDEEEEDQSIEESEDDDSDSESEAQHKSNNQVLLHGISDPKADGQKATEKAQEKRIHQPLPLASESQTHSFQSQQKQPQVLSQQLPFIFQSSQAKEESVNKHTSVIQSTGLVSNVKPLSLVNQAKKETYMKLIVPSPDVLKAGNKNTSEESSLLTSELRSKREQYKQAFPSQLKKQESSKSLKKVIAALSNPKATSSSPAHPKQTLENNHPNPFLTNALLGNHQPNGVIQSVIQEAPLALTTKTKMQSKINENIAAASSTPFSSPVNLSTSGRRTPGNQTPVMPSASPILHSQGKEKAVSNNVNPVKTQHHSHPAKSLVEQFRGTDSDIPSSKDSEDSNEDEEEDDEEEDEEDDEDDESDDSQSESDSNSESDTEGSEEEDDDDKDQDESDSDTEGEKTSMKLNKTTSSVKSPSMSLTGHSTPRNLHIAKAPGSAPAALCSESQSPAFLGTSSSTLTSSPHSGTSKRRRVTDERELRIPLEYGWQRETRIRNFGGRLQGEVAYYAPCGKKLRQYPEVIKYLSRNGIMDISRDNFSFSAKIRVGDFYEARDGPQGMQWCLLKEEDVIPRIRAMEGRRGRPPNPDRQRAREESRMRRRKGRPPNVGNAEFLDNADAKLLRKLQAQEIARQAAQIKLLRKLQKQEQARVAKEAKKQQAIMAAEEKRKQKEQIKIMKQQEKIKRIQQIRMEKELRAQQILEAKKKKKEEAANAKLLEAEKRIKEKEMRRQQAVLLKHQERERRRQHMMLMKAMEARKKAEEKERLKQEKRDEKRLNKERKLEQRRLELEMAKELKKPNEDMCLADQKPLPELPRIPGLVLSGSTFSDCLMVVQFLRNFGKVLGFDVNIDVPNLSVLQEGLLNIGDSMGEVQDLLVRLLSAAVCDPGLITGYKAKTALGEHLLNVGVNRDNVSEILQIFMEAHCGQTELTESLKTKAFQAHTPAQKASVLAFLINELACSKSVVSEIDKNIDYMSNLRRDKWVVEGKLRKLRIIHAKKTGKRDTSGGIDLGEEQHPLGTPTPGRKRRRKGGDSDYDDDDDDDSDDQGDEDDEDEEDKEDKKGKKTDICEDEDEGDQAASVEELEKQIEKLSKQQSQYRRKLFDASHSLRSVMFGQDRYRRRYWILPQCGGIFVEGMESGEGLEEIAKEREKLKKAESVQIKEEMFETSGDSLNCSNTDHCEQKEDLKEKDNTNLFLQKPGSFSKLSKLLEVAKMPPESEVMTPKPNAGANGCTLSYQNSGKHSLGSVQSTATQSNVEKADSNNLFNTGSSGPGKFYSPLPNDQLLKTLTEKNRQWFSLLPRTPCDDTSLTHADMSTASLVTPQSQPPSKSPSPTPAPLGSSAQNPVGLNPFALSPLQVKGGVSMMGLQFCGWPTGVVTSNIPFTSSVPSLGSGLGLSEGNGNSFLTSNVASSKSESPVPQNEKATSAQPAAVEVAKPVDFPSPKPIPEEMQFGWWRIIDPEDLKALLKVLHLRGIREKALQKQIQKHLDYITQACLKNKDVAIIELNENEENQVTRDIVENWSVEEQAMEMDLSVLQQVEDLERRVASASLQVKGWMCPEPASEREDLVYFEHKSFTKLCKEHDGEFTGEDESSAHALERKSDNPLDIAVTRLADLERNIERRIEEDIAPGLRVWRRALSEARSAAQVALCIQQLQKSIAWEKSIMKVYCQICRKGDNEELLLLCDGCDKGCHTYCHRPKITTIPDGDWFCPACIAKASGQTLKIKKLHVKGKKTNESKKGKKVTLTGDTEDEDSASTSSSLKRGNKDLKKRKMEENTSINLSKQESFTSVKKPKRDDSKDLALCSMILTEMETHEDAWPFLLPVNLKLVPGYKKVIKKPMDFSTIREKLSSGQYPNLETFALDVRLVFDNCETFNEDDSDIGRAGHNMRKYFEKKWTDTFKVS
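Compounds, titrated to a top concentration of 110 uM, were incubated 30 min at room temperature with preformed BAZ2B/acetyl-K14 H3 peptide complex (50 nM each). Proximity signal was measured by AlphaScreen after 20 min with beads.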
L3MBTL1 inh: inhibitors of human L3MBTL1; Q9Y468; AlphaScreen L3MBTL1–H3K9me1 peptide binding; Potency, µM (top dose mostly 57.1 µM), for the others: at the top dose activity, negative = inhibition, usual class: inhibitors; 230,000 tested, 0.66% active; also: % is scaled to controls: 0 for no effect and ±100 for the full control effect; nearly all actives have a fitted effect of over 60% in size
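AlphaScreen assay: L3MBTL1 (50 nM final) was preincubated 30 min at room temperature with biotinylated H3(1-15)K9me1 peptide (75 nM final), then 30 min with library compounds; streptavidin donor and nickel chelate acceptor beads (10 ug/mL final) added, 30 min dark.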
Starred values were filed as active, the others as inactive; u = inconclusive; x = no result shown; [ ] = dose if it differs, or a comment. Calls follow the shape of the dose curve; as a rule, active = well fitted curve in the direction sought with a large enough effect; inconclusive = small, poorly fitted or top-dose-only effect, or another doubt; inactive = no such curve, though single readings can be large; an effect the other way counts as inactive or inconclusive. Potency is read from the fitted curve at half-maximal effect.

SMILES	G9a inh	JMJD2A Tudor inh	Sfp inh	HP1b chromo inh	BAZ2B block	L3MBTL1 inh
O=C(CSc1oc(-c2cccs2)nc1S(=O)(=O)c1ccc(F)cc1)NCC1CCCO1 (stereo unspecified)	44.7µM*	-29.9%	-15.6%	30.0%	-0.2%	-5.2%
CCOc1ccc(C2/C(=C(\O)c3ccc4c(c3)OCCO4)C(=O)C(=O)N2CCN2CCOCC2)cc1OC (stereo unspecified)	44.7µM*	-6.2%	-6.9%	17.5%	-32.6%	x
C/C(=N\NC(=O)c1ccncc1)c1cccnc1	u	-2.3%	-1.6%	20.8%	u	x
COc1ccc(-n2nnnc2SCC(=O)Nc2ccc(OC)cc2OC)cc1	x	2.0%	1.0%	30.9%	11.5%	-0.9%
O=C(Nc1ccc2oc(-c3ccncc3)nc2c1)c1ccc2c(c1)OCCO2	20µM*	56.2µM*	u	-19.4%	56.2µM*	x
CCCCOC(=O)C1[C@H]2C(=O)N(Cc3cccs3)C[C@]23C=C[C@H]1O3 (stereo partly specified)	-37.0%[59 µM]	-16.0%	-13.8%	35.1%	79.4µM*	-5.0%
O=C(NN1C(=O)/C(=C\c2cccnc2)SC1=S)c1ccco1	u	0.0%[57.1 µM]	u	9.4%	x	0.3%
CCN(CC)CCN1CCn2c3c(c4cc(C)ccc42)CCCC31 (stereo unspecified)	u	56.2µM*	-2.5%	6.3%	u	-11.0%
Cn1cc(/C=N/NC(=O)c2cc3cc(Br)ccc3o2)c2ccccc21	50.1µM*	-9.4%	-5.1%	35.8%	3.2%	x
Cc1cccc(S(=O)(=O)N2CCN(S(=O)(=O)c3ccc4c(c3)OCCO4)CC2)c1	x	-13.7%	x	x	x	x
Cc1cc(C)nc(SCc2nnc(SCC(=O)Nc3ccccc3C)n2Cc2ccco2)n1	u	-16.2%	50.1µM*	14.9%	-8.4%	-7.4%
Cc1cc(C)c2sc(N(CCN(C)C)C(=O)c3ccc4ccccc4c3)nc2c1	35.5µM*	22.4µM*	-29.9%	-26.1%[57 µM]	u	x
O=C(CSc1nc(-c2ccc(F)cc2)cs1)NC(=O)NCc1ccco1	-16.5%[59 µM]	u	u	3.8%	50.1µM*	-25.0%
Cc1cc(NS(=O)(=O)c2ccc3c(c2)CCC(=O)N3)ccc1F	x	-13.5%	x	x	x	x
CCC(=O)c1ccc(OCC(=O)OC(C)C(=O)N2CCc3ccccc32)cc1 (stereo unspecified)	5.2%	-6.2%	x	23.5%	9.2%	-1.1%
N#CCCn1c(=O)cnc2cnc(Oc3cccc(Cl)c3)nc21	0.8%[0.501 µM]	x	15.7%	x	x	x
Cc1nc2ccccc2n1/C(=N\S(=O)(=O)c1ccccc1)c1ccccc1	50.1µM*	-11.0%	18.0%	33.6%	1.1%	9.5%
CC1CCC2(OC1)OC1CC3C4CC[C@@H]5CC(O)CC[C@@]5(C)C4CC(=O)[C@]3(C)C1C2C (stereo partly specified)	5.5%[2.33 µM]	x	-30.7%	x	x	x
O=C(NC(=S)Nc1cccc(C(F)(F)F)c1)c1ccc2nonc2c1	44.7µM*	u	u	u	u	-29.1%
COc1cc(C(=S)N2CCOCC2)ccc1OC(=O)c1cc([N+](=O)[O-])cc([N+](=O)[O-])c1	7.94µM*	-21.4%	-1.6%	u	-22.2%	16.3%
CCCCN(C)CC(O)Cn1cc(/C=C/C(=O)c2ccc(OC)c(OC)c2)c2ccccc21 (stereo unspecified)	-29.0%[59 µM]	u	x	19.3%	u	x
CCn1c(SCC(=O)N2CCOCC2)nc2sc3c(c2c1=O)CCCC3	u	-7.4%	0.5%	28.3%	2.9%	3.7%
Cc1ccc2sc(N(CCCN(C)C)C(=O)c3nc4ccccc4s3)nc2c1C	44.7µM*	-33.8%	-19.8%	u	-25.7%	-20.5%
CC(C)(Sc1ccc(CCN(CCCCC2CCCCC2)C(=O)NC2CCCCC2)cc1)C(=O)O	79.4µM*	79.4µM*	26.0%	13.6%	79.4µM*	-0.2%
CN(CC(=O)Nc1ccc(Cl)c(C(F)(F)F)c1)C(=O)/C=C/c1ccco1	-14.0%	-2.8%	-22.0%	18.9%	-13.2%	-0.1%
SMILES	G9a inh	JMJD2A Tudor inh	Sfp inh	HP1b chromo inh	BAZ2B block	L3MBTL1 inh
COc1ccc(Br)cc1CN1C(=O)NC2(CCCCCC2)C1=O	30.9%	-7.7%	-4.0%	17.0%	4.8%	x
O=S(=O)(Nc1nccs1)c1cnc(Cl)c(Br)c1	3.8%[59 µM]	-15.5%	50.1µM*	21.8%	0.2%	-0.6%
Cc1cc(Cl)c(C)c(S(=O)(=O)Oc2ccccc2NC(=O)CCC(=O)O)c1Cl	-7.9%[12.7 µM]	-6.5%	x	13.8%	4.3%	0.9%
Fc1ccccc1CSc1ccc(-c2ccco2)nn1	39.8µM*	10.1%	56.2µM*	5.8%	-5.8%	x
CCC(=O)Nc1cc(-c2cn3cccnc3n2)ccc1OC	1.0%[59 µM]	u	x	27.5%[57 µM]	1.4%	x
COc1ccc(CNC(=O)/C=C/C(=O)O)cc1OC	17.4%[59 µM]	-7.8%[57.1 µM]	-4.5%	70.5%	33.2%	28.8%
O=C(/C=C/c1ccccc1[N+](=O)[O-])N1CCN(c2ccccc2F)CC1	56.2µM*	-29.5%	0.0%	13.7%	u	-8.7%
OCc1cc(CO)c(O)c(CCc2ccccc2)n1	-20.7%	-4.4%	4.4%	63.3%	-6.7%	x
Cn1cnnc1SCC(=O)Nc1ccc(Cl)c(S(=O)(=O)N2CCOCC2)c1	4.2%	14.4%	14.5%	32.0%	0.3%	12.7%
CN(c1ccccc1)S(=O)(=O)c1nnc(NC(=O)COc2ccccc2)s1	u	-25.5%	12.7%	50.1%	-25.3%	x
O=C1C(=O)N(CCN2CCOCC2)C(c2cccc(Cl)c2)/C1=C(\O)c1ccc2c(c1)OCCO2 (stereo unspecified)	35.5µM*	-16.3%	25.7%	4.6%	u	x
CCOC(=O)c1ccc2[nH]c(CSc3nnc(-c4cccc(F)c4)n3C)cc(=O)c2c1	-3.3%[59 µM]	-13.3%	x	17.4%[57 µM]	8.2%	x
CCCn1nc(C(=O)NNC(=O)c2cccc(C)c2)c2ccccc2c1=O	x	-2.1%	x	40.4%	x	1.9%
C=CCOc1ccc(C(c2c(C(=O)O)[nH]c3ccccc23)c2c(C(=O)O)[nH]c3ccccc23)cc1	35.5µM*	79.4µM*	-3.0%	70.8µM*	50.1µM*	x
N#Cc1c(/N=C/c2ccco2)sc2c1CCC2	u	-29.0%	-12.1%	-3.3%	-28.1%	x
C#CCOCCOCCOCCNc1nc(N2CCN(C(=O)[C@H](CCCCN)n3cc(CN)nn3)CC2)nc(N2CCN(C(=O)[C@H](CCC(=O)O)n3cc([C@@H](N)[C@H](C)CC)nn3)CC2)n1	x	56.2µM*	x	3.5%	x	-4.4%
CC(=O)Nc1ccc(-n2nnnc2SCC(=O)Nc2cccc(NC(=O)c3ccco3)c2)cc1	25.3%[59 µM]	-29.0%	50.1µM*	15.5%	u	x
CNc1nnc(SCC(=O)c2c(N)n(C3CC3)c(=O)[nH]c2=O)s1	44.7µM*	-9.9%	x	9.1%	10.6%	10.2%
CCOc1ccc(CNC(=O)C2CCN(c3nnc(C)c4c(C)n(-c5ccc(C)cc5)nc34)CC2)cc1	22.4µM*	u	u	26.2%	56.2µM*	x
COc1cc(/C=N/NC(=O)[C@H](Cc2c[nH]c3ccccc23)NC(=O)OCC(C)C)cc([N+](=O)[O-])c1O	u	u	5.9%	-16.7%	39.8µM*	-3.3%
O=C(CSc1nnc(NC(=O)c2c(F)cccc2F)s1)NCc1ccco1	44.7µM*	-15.5%	x	18.9%	8.6%	-8.2%
Cc1nc(N2N=C(c3ccc(Cl)cc3)CC2c2ccco2)sc1C(=O)N(C)C (stereo unspecified)	-3.0%	16.0%	25.1µM*	95.2%	15.2%	31.4%
